Source: PubChem
Only some compounds are listed: those with a hit (about 3.6% of all), similar ones and a draw of the others.
TDP43 rescue – qHTS of TDP-43 Inhibitors. AID 652104, 2013. actives 1.8% (n = 410,000). Potency, µM (titrated, usually from 46.1 µM), most hits filed as activators. TDP-43 expressing yeast growth rescue, BacTiter-Glo, 24 h; note: nearly all actives have a fitted effect of over 50% in size
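Yeast expressing TDP-43 (pregrown in raffinose, seeded at OD600=0.02 in galactose medium) exposed to compounds 24 hr at 30 deg C. Growth read by BacTiter-Glo luminescence; rescue of toxicity appears as increased signal.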
MmCpn inh – Inhibitors of TCP-1 ring complex (TRiC) of Methanococcus maripaludis (MmCpn): qHTS | Potency, µM (highest dose often 76.9 µM), most hits filed as inhibitors | Chaperonin Mm-Cpn (Methanococcus maripaludis) | purified Mm-Cpn ATPase, ADP Transcreener TR-FRET | AID 504842, 2011 | actives 0.031% (n = 330,000); note: nearly all actives have a fitted effect of over 80% in size
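Compound-treated chaperonin, 25 nM final, turns over 10 uM ATP at 37°C for 30 min following a 10 min preincubation; ADP generated competes with ADP-d2 for Eu-cryptate antibody, lowering FRET.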
FUS yeast rescue – qHTS for Suppressors of FUS Proteinopathy: Primary screen using FUS-linked yeast assay; Potency, µM (series often up to 76.6 µM), actives largely listed as activators; actives 0.24% (n = 390,000); S. cerevisiae FUS-expressing, growth rescue, OD600, 24 h; note: nearly all actives have a fitted effect of over 55% in size
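Restored growth of FUS-toxic S. cerevisiae, read as 600 nm absorbance after 24 h at 30C in galactose medium (starting OD 0.005). Controls CP55940 and DMSO.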
ClpP mod – qHTS Assay for Activators of ClpP; actives 1.9% (n = 340,000); purified B. subtilis ClpP, FRET peptide cleavage, 20 min; ATP-dependent Clp protease proteolytic subunit (Bacillus subtilis (strain 168)), P80244; Potency, µM (doses to about 57.5 µM); active = well fitted falling curve with a large enough effect; inconclusive = small, poorly fitted or top-dose-only effect; inactive = no such curve, though single readings can be large or run the other way; note: the source files actives as falling curves though it sought activators and does not explain the sign; nearly all actives have a fitted effect of over 65% in size
Target sequence (P80244 whole entry, looked up): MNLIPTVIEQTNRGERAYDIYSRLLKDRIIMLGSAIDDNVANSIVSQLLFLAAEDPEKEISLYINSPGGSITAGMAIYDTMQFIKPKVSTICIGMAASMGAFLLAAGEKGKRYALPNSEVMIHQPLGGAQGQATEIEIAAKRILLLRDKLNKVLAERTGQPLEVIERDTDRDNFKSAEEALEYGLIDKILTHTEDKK
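FRET quenching reversal measured ClpP activation: 10 microg/mL B. subtilis ClpP at pH 8 with the FRET-FV decapeptide, read at 430 nm after 320 nm excitation. The 20-min minus 0-min signal was scaled between DMSO/no-enzyme wells and ADEP (5.8 microM final).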
aSyn rescue – qHTS of alpha-syn Inhibitors | Potency, µM (series often up to 46.1 µM), actives largely listed as activators | AID 652106, 2013 | actives 0.14% (n = 370,000) | Yeast expressing alpha-synuclein, growth rescue, BacTiter-Glo, 24 h; note: nearly all actives have a fitted effect of over 65% in size
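Screening used galactose-induced yeast with toxic alpha-synuclein levels, exposed to compound for 24 hr at 30 deg C. Cell growth, read with BacTiter-Glo luminescence, gave the measured signal.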
Abeta yeast res – qHTS for compounds that reverse cellular toxicity of Amyloid beta (A-beta) peptide in yeast: Primary Screen; yeast expressing A-beta42, growth rescue, OD600, 48 h; response scale: 0% DMSO, 100% iron-clioquinol control; Potency, µM (highest dose often 46.1 µM), hits mostly activators; actives 0.063% (n = 410,000); AID 1347071, 2019; note: nearly all actives have a fitted effect of over 55% in size
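Yeast A-beta toxicity model in growth medium with pinned compounds, 48 h at 30 C; growth read as absorbance at 600 nm. Normalized to FeCl3/clioquinol equimolar mix (positive) and DMSO (negative).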
Large screens that a line does not name were inactive; ! = repeats disagree. Unless noted, calls come from the whole dose curve; as a rule, active = well fitted curve in the direction sought with a large enough effect; inconclusive = small, poorly fitted or top-dose-only effect, or another doubt; inactive = no such curve, though single readings can be large; an effect the other way counts as inactive or inconclusive.

CC1(C(=O)NS(=O)(=O)c2ccccc2)CCN1C(=O)c1ccccc1CCc1ccccc1 (stereo not drawn)	TDP43 rescue inconclusive (no result: MmCpn inh)
CCC(C(=O)Nc1cc(-c2nc3cccnc3s2)ccc1C)c1ccccc1 (stereo not drawn)	ClpP mod 35µM (no result: MmCpn inh, aSyn rescue)
CCOC(=O)c1[nH]c2ccc(OC)cc2c1NC(=O)CN1CCSCC1	ClpP mod 13µM
COc1ccc2c(c1)c(C(=O)CN(C)C)c(C)n2C	none (no result: TDP43 rescue, MmCpn inh, FUS yeast rescue, Abeta yeast res)
O=C(C1CCCCC1)N1CCN=C1SCc1cccc([N+](=O)[O-])c1	TDP43 rescue 18µM
Cc1cc(OCC(=O)Nc2cccc(S(=O)(=O)NC3=NCCCCC3)c2)ccc1Cl	none
O=C(Nc1nc2ccc(SC(F)F)cc2s1)c1ccc(NS(=O)(=O)c2ccc(F)c(F)c2)cc1	ClpP mod 31.6µM
COc1ccc(NC(=O)c2nnn(Cc3nc(-c4cc(OC)c(OC)c(OC)c4)oc3C)c2C)cc1Cl	none (no result: MmCpn inh, aSyn rescue)
Cc1ccccc1S(=O)(=O)NC(=O)C1(C)CCN1C(=O)C1(c2ccc(Cl)cc2)CCC1 (stereo not drawn)	TDP43 rescue 25µM, FUS yeast rescue inconclusive (no result: MmCpn inh)
CCOC(=O)c1c(C)[nH]c(C)c1C(=O)CSc1nc2ccccc2c(=O)n1-c1ccccc1C	ClpP mod 28.2µM
COc1cc(OC)c(OC)cc1/C=N/NC(=S)NCC1CCCO1 (stereo not drawn)	ClpP mod 32µM
Cn1c(NCc2ccncc2)nc2cc(-c3ccsc3)sc2c1=O	none (no result: MmCpn inh)
COc1ccc(-c2cc(=O)oc3c4c(ccc23)OCN(Cc2cccc(OC)c2)C4)cc1	ClpP mod 32µM (no result: MmCpn inh, aSyn rescue)
COc1ccc(Cc2c(-c3ccco3)nc3ccc(Br)cn23)c(C)c1	TDP43 rescue 4.5µM, aSyn rescue inconclusive (no result: MmCpn inh)
COc1ccc(N2C(=O)CSC23C(=O)N(CC(=O)NCCc2ccccc2)c2ccccc23)cc1 (stereo not drawn)	none (no result: MmCpn inh)
CCOC(=O)c1cc2c(C)nn(-c3ccccc3)c2s1	none
COC(=O)c1ccccc1NS(=O)(=O)c1cc2c(cc1C)N(C)CCO2	none (no result: MmCpn inh, aSyn rescue)
Cc1nc2ccccc2c(=O)n1NC(=O)c1ccc(C(C)(C)C)cc1	none
CCOC(=O)C(C(=O)OCC)C(Nc1cccc(Br)c1)c1ccccc1 (stereo not drawn)	TDP43 rescue 12.6µM
O=C(COc1ccc(Cl)cc1)Nc1ccc(Cc2ccncc2)cc1	ClpP mod 7.08µM (no result: FUS yeast rescue)
Cn1c(SCc2cccc([N+](=O)[O-])c2)nc2ccccc2c1=O	none (no result: FUS yeast rescue)
CCCNCC(=O)Nc1cccc(S(=O)(=O)NC2=NCCCCC2)c1	none
CC(=O)N1N=C(c2cccc([N+](=O)[O-])c2)OC1(C)c1cccs1 (stereo not drawn)	TDP43 rescue inconclusive
O=C(Cc1c(Cl)cccc1Cl)OCC(=O)N1CCc2ccccc2C1	none (no result: FUS yeast rescue)
CN(Cc1ccccc1)C(=O)c1c[nH]c2ccc(S(=O)(=O)N3CCOCC3)cc2c1=O	ClpP mod 31.6µM (no result: FUS yeast rescue)
COc1ccc(NC(=O)c2cc(CN3C(=O)c4ccccc4C3=O)ccc2OC)cn1	none
Cc1ccc(-n2ccnc(NCCc3ccc(S(N)(=O)=O)cc3)c2=O)cc1C	none (no result: MmCpn inh, aSyn rescue)
Cc1ccc(C(=O)NCCc2csc(-c3cccc(F)c3)n2)cc1C	none (no result: MmCpn inh, aSyn rescue)
CCCOc1ccc(C(=O)N(Cc2cccs2)c2ccc(C)cc2)cc1	none (no result: MmCpn inh, aSyn rescue)
COCCCNC(=O)CSc1nc2ccccc2c(=O)n1Cc1ccc2c(c1)OCO2	ClpP mod 28µM
CCOC(=O)c1c(-c2ccccc2)oc2ccc(O)cc12	TDP43 rescue inconclusive
Oc1ccc(Br)cc1C1C=C(c2ccc3c(c2)OCO3)NC(c2ccc(F)c(Br)c2)N1 (stereo not drawn)	none (no result: TDP43 rescue, MmCpn inh, FUS yeast rescue, ClpP mod, Abeta yeast res)
C=CCOC(=O)Nc1c(C(=O)OC)[nH]c2ccc(Cl)cc12	ClpP mod 32µM
Cc1cccc(N2CCN(c3ccc(C(=O)O)cc3NC(=O)c3cccc(Cl)c3)CC2C)c1 (stereo not drawn)	FUS yeast rescue inconclusive (no result: MmCpn inh, aSyn rescue)
O=C(COC(=O)CCCOc1ccc(Cl)cc1Cl)NCc1ccc(F)cc1	TDP43 rescue 15.8µM, Abeta yeast res inconclusive
Cc1csc(NC(=O)CSc2nnc(-c3ccc(S(=O)(=O)N4CCCC4)cc3)o2)n1	ClpP mod 28.2µM (no result: FUS yeast rescue)
Cc1ccc(-c2ccnc3cc(C)nn23)cc1	TDP43 rescue 20µM
CCN(C(=O)CSc1nc2ccccc2n1Cc1ccc(C(=O)OC)cc1)c1ccccc1	none (no result: MmCpn inh, aSyn rescue)
CCC(=C(c1ccc(OC)cc1)c1ccc(OC)cc1)c1cn(CC(O)CN(CCO)CCO)c2ccccc12 (stereo not drawn)	FUS yeast rescue 28.2µM
C#CCOCCOCCOCCNc1nc(N2CCN(C(=O)CCCCCCCCCCNC(=O)Cn3cc(C[C@@H](C)O)nn3)CC2)nc(N2CCN(C(=O)CCCCCCCCCCNC(=O)[C@H](CCCCN)n3cc(CCCC(=O)O)nn3)CC2)n1	FUS yeast rescue inconclusive
COc1ccc(-n2cnc3cc(C(=O)NC4CCCCCC4)ccc32)cc1	TDP43 rescue 35µM (no result: MmCpn inh, aSyn rescue)
O=C(NCc1ccco1)c1ccc(-c2ccc(F)c(F)c2)c2ccoc12	TDP43 rescue 20µM, ClpP mod 35µM (no result: MmCpn inh)
COc1cccc(/C=N/NC(=O)CSc2nnc(C)n2-c2ccccc2)c1OC	ClpP mod 28µM
CC(O)(c1cccc(F)c1)c1nc(-c2cccc(C(=O)O)c2)cs1 (stereo not drawn)	TDP43 rescue 35µM (no result: MmCpn inh)
COc1cccc(OC)c1C(=O)Nc1cccc(-c2cn3ccsc3n2)c1	none (no result: MmCpn inh, aSyn rescue)
O=C(Nc1cccnc1)c1ccc(C(=O)Nc2cccnc2)cc1	none (no result: ClpP mod)
Cc1cccc(-n2ncc3c(NC(C)C)ncnc32)c1	TDP43 rescue 11.2µM
CC(=O)N1CCc2c(sc3c2c(=O)n(CCc2ccccc2)c(=O)n3Cc2ccccc2C)C1	TDP43 rescue 35µM, FUS yeast rescue inconclusive (no result: MmCpn inh, aSyn rescue)
Cc1ccnc2c(Cl)ccc(Cl)c12	none (no result: TDP43 rescue, MmCpn inh, FUS yeast rescue, aSyn rescue, Abeta yeast res)
COc1ccc2c(c1)CCc1sc(NC(=O)c3ccc(Br)cc3)nc1-2	TDP43 rescue inconclusive (no result: MmCpn inh, aSyn rescue)
CCCCC(=O)NCc1ccc(Cl)cc1	ClpP mod 20µM (no result: FUS yeast rescue)
CC1Cc2cc(S(=O)(=O)NCCc3ccc(Cl)cc3)ccc2N1C(=O)C1CCC1 (stereo not drawn)	TDP43 rescue 18µM, Abeta yeast res inconclusive (no result: MmCpn inh, aSyn rescue)
Cc1ccc2nc(-c3ccccn3)oc2c1	none
O=C(Cc1ccc(-c2ccccc2)cc1)Nc1ccccn1	TDP43 rescue 14.1µM (no result: ClpP mod)
Cc1[nH]c2ccccc2c1/C=N/n1cnnc1	none
CC1(C(=O)NS(=O)(=O)c2ccccc2Cl)CCN1C(=O)C1(c2ccccc2)CC1 (stereo not drawn)	none (no result: MmCpn inh)
Cc1ccc(Cn2c(SCC(=O)NCc3ccccc3)nc3ccsc3c2=O)cc1	none (no result: MmCpn inh, aSyn rescue)
